# TDP1 cell noCPT: qHTS for Inhibitors of human tyrosyl-DNA phosphodiesterase 1 (TDP1): qHTS in cells in absence of CPT; DT40 Tdp1-/- hTDP1 cells, no CPT, ATP luminescence, 48 h; Potency, µM (doses to about 46.2 µM), for the others: top-dose activity change, negative = growth inhibition, usual class: inhibitors; actives 15% (n = 420,000); AID 686978, 2013; note: % is set by controls: 0 for no effect and ±100 for the full control effect; nearly all actives have a fitted effect of over 55% in size
#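 Chicken DT40 Tdp1-/- cells stably complemented with human TDP1 were seeded at 400 cells/well with DMSO in place of 20 nM camptothecin. After compound pinning, cells grew at least 48 hr at 37 °C; viability read by CellTiter-Glo luminescence.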
# ATXN viability: reduces viability in counter-screen for ATXN expression inhibitors | S2 cells (HEK-293 line with an ATXN2-luciferase reporter) viability, CellTiter-Fluor protease fluorescence, 24 h | Potency, µM (highest dose often 56.7 µM), usual class: cytotoxic | actives 0.49% (n = 400,000) | AID 651635; note: nearly all actives have a fitted effect of over 40% in size
# DT40 TDP1 CPT: growth inhibition of DT40 Tdp1-/-;hTDP1 cells with camptothecin (screen for TDP1 inhibitors); chicken DT40 Tdp1-/-;hTDP1 cells + 20 nM CPT, ATP luminescence, 48 h; Potency, µM (titrated, usually from 46.2 µM), inactives show at the top dose activity change, negative = growth inhibition, hits mostly inhibitors; actives 12% (n = 420,000); AID 686979; note: % is set by controls: 0 for no effect and ±100 for the full control effect; nearly all actives have a fitted effect of over 55% in size
#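 Cell growth measured by CellTiter-Glo luminescence after a minimum 48 h, 37 C compound exposure with 20 nM CPT in Tdp1-knockout DT40 cells stably expressing hTDP1, seeded 400/well; qHTS titration format.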
# ATXN2 expr inh: reduces ATXN2 reporter expression in HEK-293 cells; AID 1745845; HEK-293 ATXN2-luciferase reporter, luminescence, 24 h; Potency, µM (doses to about 57 µM), for inactives: top-dose activity change, negative = inhibition, hits mostly inhibitors; actives 0.72% (n = 360,000); note: % is set by controls: 0 for no effect and ±100 for the full control effect; nearly all actives have a fitted effect of over 55% in size
#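 qHTS (up to 57 uM final) was run with 24 h compound exposure of reporter cells at 37 °C. Each well was multiplexed: SteadyGlo luminescence measured ATXN2-luciferase expression after a fluorogenic Gly-Phe-AFC viability readout (25 uM final).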
# TGFb inhibitor: blocks TGF-b signaling. HepG2 CAGA-GFP TGF-b/SMAD3 reporter, GFP fluorescence, 18 h; TGF-beta stimulated, 500 pg/mL final. actives 1.2% (n = 410,000). Potency, µM (highest dose often 46.1 µM), for inactives: top-dose activity, negative = inhibition, hits mostly inhibitors; note: % is set by controls: 0 for no effect and ±100 for the full control effect; nearly all actives have a fitted effect of over 65% in size
#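 GFP signal (ex488/em500-530) from TGF-beta-stimulated HEPG2 CAGA-GFP cells, 500 pg/mL final, 18 h at 37 degrees C in DMEM plus 1% FBS, normalized to unstimulated and DMSO-stimulated controls.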
# HepG2 tox: HepG2 cytotoxicity, counter-screen for TGF-b inhibitors; HepG2 CAGA-GFP viability, ATP luminescence, 18 h; Potency, µM (top dose mostly 46.1 µM), for the others: at the highest dose activity change, negative = cytotoxicity, most hits filed as cytotoxic; actives 0.76% (n = 410,000); AID 588856
#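 HepG2 CAGA-GFP cells (1000/well, DMEM with 1% FBS) received compound, then TGF-beta at 500 pg/mL final, and were incubated 18 hours at 37 degrees C. Viability was read by CellTiter-Glo luminescence. Media-only wells were set as complete cell-killing and DMSO as no toxicity.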
# The depositor's hits bear a star; i = inactive; ? = inconclusive; nt = no result given; [ ] = remark or other dose. An excerpt weighted towards active compounds, which were near 17% of everything screened. Calls come from the whole dose curve; as a rule, active = well fitted curve in the direction sought with a large enough effect; inconclusive = small, poorly fitted or top-dose-only effect, or another doubt; inactive = no such curve, though single readings can be large; an effect the other way counts as inactive or inconclusive. Potency is the fitted concentration of half-maximal effect.
SMILES,TDP1 cell noCPT,ATXN viability,DT40 TDP1 CPT,ATXN2 expr inh,TGFb inhibitor,HepG2 tox
COc1cc(OC)c(CN2CCOc3ccc(CN4CCC(O)CC4)cc3C2)c(OC)c1,23.1µM*,?,?,nt,nt,nt
COc1ccc(-c2ccc3c(=O)cc(-c4ccsc4)oc3c2)cn1,?,?,18.4µM*,-34.1%,-6.8%,-4.9%
CN(C)CCNC(=O)c1cc2c(s1)-c1ccc(Cl)cc1SC2,8.2µM*,?,2.59µM*,nt,11.2µM*,11.2µM*
CCOC(=O)C(NC(C)=O)(Nc1ccc(S(N)(=O)=O)cc1)C(F)(F)F (centres undefined),3.0%,i,1.8%,-7.8%,-1.1%,3.5%
Cc1nn(C)c(C)c1/C=C/C(=O)c1ccc(Cl)cc1Cl,13µM*,i,8.2µM*,-8.4%,?,-19.4%
COc1ccc(Cl)cc1N(CC(=O)NC(C)(C)C)S(=O)(=O)c1ccc(C)c([N+](=O)[O-])c1,20.6µM*,i,16.4µM*,-31.9%,1.1%,-18.6%
CCCOc1ccc(CNC(=O)c2oc3ccc4c(c3c2C)C(=O)CC(C)(CC)O4)cc1 (centres undefined),16.4µM*,nt,16.4µM*,nt,?,4.1%
Fc1ccc(N2CCN(Cc3ccc4c(c3)CN(Cc3cccn3-c3cccnc3)CCO4)CC2)cc1,20.6µM*,?,?,nt,nt,nt
CCOC(=O)c1c(C)n(C)c2cc(Br)c(O)c(O)c12,?,i,-28.5%,nt,?,-15.5%
Cc1cc(NC(=O)CSc2nc3c(c(=O)n2-c2ccccc2)SC(C)C3)no1 (centres undefined),20.6µM*,i,?,2.0%,3.0%,0.7%
Cc1ccsc1/C=N/NC(=O)c1ccccn1,?,i,?,1.3%,3.4%,-34.0%
Cc1ccc(NC(=S)NCCc2ccccc2)c(C)c1,?,i,?,18.7%,-7.4%,-30.3%
OC(COc1cccc2ccccc12)CN1CCOCC1 (centres undefined),-20.7%,i,0.6%,-4.3%,4.6%,-5.2%
O=C(Nc1ccc2c(c1)OCCO2)C(CCc1ccccc1)N(Cc1ccccc1)Cc1ccccc1 (centres undefined),?,?,?,2.0%,-27.7%,-10.3%
CCN1CC=C2C(C1)C(c1ccc(Cl)s1)C(C#N)=C(N)C2(C#N)C#N (centres undefined),?,?,16.4µM*,-12.0%,41.0%,-1.8%
COc1ccc(N/C(C)=C/C(=O)c2ccccc2)cc1,-20.9%,i,-21.5%,63.7%,-0.2%,0.0%
O=C(NCC(c1ccc2c(c1)OCO2)N1CCOCC1)c1c(F)cccc1F (centres undefined),-11.5%,nt,-14.8%,nt,-9.0%,-10.3%
O=S(=O)(c1ccccc1)[C@@]1(c2ccc(Br)cc2)C[C@@H]2ON=C(c3cccc(Br)c3)[C@@H]2C1,18.4µM*,i,?,-13.8%,?,-8.1%
Oc1c(N=Nc2ccc(F)cc2)ccc2ccccc12,14.6µM*,?,9.2µM*,67.4%,?,-26.0%
O=C(COc1ccc(Cl)cc1)NCC(=O)N1CCC2(CC1)NCCc1[nH]cnc12,0.2%,i,9.7%,5.0%,24.1%,0.8%
CC(C)(C)c1cc(NC(=O)c2cccs2)no1,0.3%,i,?,31.3%,10.3%,-36.1%
COc1ccc(/C=N/NC(=S)NCCc2ccccc2)cc1,25.9µM*,i,18.4µM*,nt,?,-64.1%
COc1ccc(S(=O)(=O)NCCc2ccc(F)cc2)cc1,-10.9%,i,-10.0%,-6.7%,-5.8%,-15.9%
S=C(NCc1ccco1)N/N=C/c1ccc(Cl)cc1,20.6µM*,i,?,1.3%,12.6µM*,-89.9%
Cn1ncc2cc3c(Nc4ccc(Cl)cc4)cccc3nc21,11.6µM*,i,20.6µM*,0.0%,-1.0%,-21.4%
SMILES,TDP1 cell noCPT,ATXN viability,DT40 TDP1 CPT,ATXN2 expr inh,TGFb inhibitor,HepG2 tox
O=C(COC(=O)COc1ccc2ccccc2c1)NCC(F)(F)F,-2.1%,i,-32.1%,-2.6%,-2.9%,-7.1%
COc1nc2c(c(-c3cc(Br)cs3)c1C#N)Cc1ccccc1-2,25.9µM*,i,?,-5.5%,-18.5%,-0.8%
O=C(N/N=C/c1ccc(Br)s1)c1cccc([N+](=O)[O-])c1,?,i,?,-23.2%,-0.2%,-56.3%
Cc1ccc(-c2nc3cnccn3c2Nc2ccc(C(C)C)cc2)o1,10µM*,nt,?,nt,nt,nt
COc1cccc(C(NC(C)=O)c2nc(-c3ccc(N(C)C)cc3)cs2)c1 (centres undefined),?,?,?,-27.6%,-0.9%,-15.2%
CCCn1c(SCc2nc(-c3cc(OC)ccc3OC)no2)nnc1-c1ccc(Cl)cc1,14.6µM*,?,13µM*,0.0%,?,-20.5%
Cc1ccc(NC(=O)c2ccc(NCCN)c([N+](=O)[O-])c2)cc1,?,i,?,15.1%,3.4%,-26.6%
COc1cccc(/C=N/NC(=S)NCCc2ccccc2)c1,?,i,?,-16.8%,25.1µM*,-11.5%
O=C(/C=C/c1cccc(Br)c1)NCc1ccncc1,0.9%,i,-3.9%,-13.7%,-16.3%,4.1%
COc1nc(OC)nc(N2CCC(C(=O)NCc3ccco3)CC2)n1,-1.3%,i,-25.2%,-0.9%,3.3%,-4.8%
O=C1CCCN1CC(O)CS(=O)(=O)Cc1ccc(Cl)cc1Cl (centres undefined),6.1%,i,9.1%,nt,-3.0%,10.0%
CN1CCc2c(sc3c2C(=O)NC(c2ccc(-c4ccc(Cl)cc4)o2)N3)C1 (centres undefined),?,nt,?,-16.5%,21.0%,-37.5%
Cc1oc(-c2ccccc2NC(=O)C2CCCO2)nc1CNC(=O)c1cc(Cl)ccc1F (centres undefined),-11.2%,i,10.2%[9.04 µM],nt,nt,nt
O=C(COC(=O)CNS(=O)(=O)/C=C/c1ccccc1)Nc1cc(S(=O)(=O)N2CCCCC2)ccc1Cl,-0.4%,i,-28.8%,1.5%,-1.9%,6.1%
COc1cc(C(=O)O/N=C2\C=CC(=O)C=C2C)cc(OC)c1OC,?,i,11.6µM*,-8.5%,-11.4%,-0.4%

# Screening results deposited in PubChem by National Center for Advancing Translational Sciences (NCATS).
